From PubChem BioAssay AID623911 (Vanderbilt High Throughput Screening Facility, 2012)
In all, about 2,100 compounds went through this assay and about 770 (37%) were called active. The list shows a part of the results. Values without a mark were called inactive.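 The calls were made as follows: active = by-eye trace score of 1 for enhancers or -1 for inhibitors, so actives lie on both sides (some results past the limit were not filed as active); inactive = score 0, or 3 fluorescent, or 4 baseline rise.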

The compounds below were run against G protein-activated inward rectifier potassium channel 2 (Homo sapiens) + G protein-activated inward rectifier potassium channel 1 (Homo sapiens) (UniProt P48051+P48549) (assay: GIRK1/2 thallium flux modulators, retest, confirmation, cell-based, HEK293 rmGlu8/hGIRK1/2, FluoZin-2 (AID 623911)). Conditions: HEK293 rmGlu8/hGIRK1/2, thallium flux FluoZin-2; actives lie on both sides; glutamate co-added at its EC20 level.
Chain of G protein-activated inward rectifier potassium channel 2 (Homo sapiens) + G protein-activated inward rectifier potassium channel 1 (Homo sapiens) (P48051 whole entry, looked up): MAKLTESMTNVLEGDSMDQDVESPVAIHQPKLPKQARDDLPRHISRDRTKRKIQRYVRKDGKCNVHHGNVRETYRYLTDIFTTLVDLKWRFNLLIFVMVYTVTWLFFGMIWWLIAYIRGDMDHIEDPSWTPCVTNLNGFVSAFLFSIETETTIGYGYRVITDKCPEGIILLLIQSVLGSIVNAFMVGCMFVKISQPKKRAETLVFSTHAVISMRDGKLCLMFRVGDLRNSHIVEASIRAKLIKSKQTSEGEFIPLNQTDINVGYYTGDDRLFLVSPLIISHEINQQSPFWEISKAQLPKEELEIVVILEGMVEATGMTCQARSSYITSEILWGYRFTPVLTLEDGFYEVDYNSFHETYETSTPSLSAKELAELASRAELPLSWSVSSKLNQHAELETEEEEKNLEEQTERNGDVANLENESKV
Chain of G protein-activated inward rectifier potassium channel 2 (Homo sapiens) + G protein-activated inward rectifier potassium channel 1 (Homo sapiens) (P48549 whole entry, looked up): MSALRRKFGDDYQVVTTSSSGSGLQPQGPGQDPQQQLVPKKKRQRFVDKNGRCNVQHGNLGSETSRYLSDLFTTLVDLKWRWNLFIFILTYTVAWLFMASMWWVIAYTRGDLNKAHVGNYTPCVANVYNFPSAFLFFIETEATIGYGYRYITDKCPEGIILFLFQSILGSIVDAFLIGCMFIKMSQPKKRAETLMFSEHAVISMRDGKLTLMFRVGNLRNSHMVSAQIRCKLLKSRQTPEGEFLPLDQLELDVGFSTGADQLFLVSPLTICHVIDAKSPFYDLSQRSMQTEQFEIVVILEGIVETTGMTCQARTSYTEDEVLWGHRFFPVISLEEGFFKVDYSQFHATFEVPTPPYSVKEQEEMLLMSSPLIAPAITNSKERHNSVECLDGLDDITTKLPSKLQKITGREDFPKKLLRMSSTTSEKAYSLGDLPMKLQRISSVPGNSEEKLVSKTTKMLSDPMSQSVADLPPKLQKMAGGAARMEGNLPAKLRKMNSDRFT

Compound | manual score
CCc1cccc(CC)c1-n1c(SCC(=O)N2CCc3ccccc3C2)nnc1-c1cccnc1 | -1 (active)
O=C(NN=C(Cc1ccccc1)Cc1ccccc1)c1ccc(F)cc1 | 1 (active)
C/C(=N/NC(=O)c1ccncc1)c1cc2ccc(O)cc2oc1=O | 0
CC1(c2ccccc2)CC(C)(C)N2C(=O)/C(=C3\SC(=S)NC3=O)c3cccc1c32 (stereo not given) | 0
Cn1c(SCC(=O)N2c3ccccc3CCc3ccccc32)nnc1-c1ccc(O)cc1 | 0
CC(C)(C)c1nnc(N/N=C/c2ccccc2)n(N)c1=O | 0
O=C(C1CCCN1S(=O)(=O)c1cccc2cccnc12)N1CCc2ccccc21 (stereo not given) | 0
O=C(/C=C/c1ccccc1)NC(NC(=S)Nc1cccc(Cl)c1)C(Cl)(Cl)Cl (stereo not given) | 1 (active)
Cc1cccc(OCC(=O)NC(=S)Nc2ccccc2N2CCOCC2)c1 | 0
S=c1[nH]nc(-c2ccccn2)n1/N=C/c1ccc(Br)s1 | 1 (active)
CC(C)CNC(=S)NNC(=O)c1csc2c1CCC(C)C2 (stereo not given) | 0
Cc1cc(N2CCOCC2)n2nc(C)c(-c3ccccc3)c2n1 | 0
Fc1ccc(NC(=S)NN=C2CCCCCC2)cc1 | 0
S=c1nc(-c2ccc(Br)cc2)oc2c1CCCC2 | 1 (active)
CN1C=CC2=C(C#N)C(N)C(C#N)(C#N)[C@H](c3ccccc3)[C@H]2C1 (stereo not given in full) | 1.5
O=C(NN=C1c2ccccc2-c2ccccc21)c1cccc(Br)c1 | 1 (active)
O=C(c1ccc(COc2c(F)c(F)c(F)c(F)c2F)o1)N1CCN(Cc2ccc3c(c2)OCO3)CC1 | 0
CC(/C=C/c1ccccc1)=N/NC(=O)c1cc([N+](=O)[O-])cc([N+](=O)[O-])c1 | 0
C=C(C)C1CC=C(C)/C(=N/NC(=O)c2ccc(NC(=O)CCC)cc2)C1 (stereo not given) | 0
O=C1c2cccc3c(O)ccc(c23)C(=O)N1Cc1ccccc1 | 3
CCOC(=O)C(C)Sc1nnc(-c2c[nH]c3ccccc23)n1C (stereo not given) | -0.5
Cc1nn2c(NCCCN(C)C)c3c(nc2c1-c1ccccc1)CCC3 | -1 (active)
O=C(c1oc(=O)c2ccccc2c1-c1ccccc1)N1CCN(C2CCCCC2)CC1 | -1 (active)
Cc1ccc(N2CC(C(=O)Oc3cccc(N4C(=O)CCC4=O)c3)CC2=O)cc1 (stereo not given) | 0
CSC1=N/C(=C\c2ccc(Br)o2)C(=O)S1 | 0
C=CCNC(=S)Nc1sc2c(c1C(=O)OCC)CC(C)(CC)OC2 (stereo not given) | 1 (active)
CCOC(=O)c1cccc(NC(=O)CSc2nnc(-c3cccnc3)n2C)c1 | 0

Compound | manual score
CC1CC(=S)Nc2ccccc2N1Cc1ccccc1 (stereo not given) | 0
Cn1c(C(=O)OC(C(=O)NC2CCCCC2)c2ccncc2)cc2sccc21 (stereo not given) | 0
CCOC(=O)CSc1cc(CSc2ccccc2)nc(-c2ccccc2)n1 | 0
C/C(=N/NC(=S)Nc1ccccc1)c1ccc2c(c1)OCO2 | 0
O=c1c2cccnc2[nH]c(=S)n1Cc1ccccc1 | 0
O=C(c1ccccc1CCc1ccccc1)N1CCN(c2ccccn2)CC1 | -1 (active)
O=C(CCCc1nc(-c2ccc(Cl)cc2)no1)N1CCOCC1 | 0
Cc1ccccc1Cn1c(=N)n(CC(O)c2ccco2)c2ccccc21 (stereo not given) | -1 (active)
O=C(CC(O)(C(F)(F)F)C(F)(F)F)Nc1ccc(Cl)c(Cl)c1 | 0
COc1ccc2nc(/N=C/c3c(C)[nH]n(-c4ccc(C)cc4)c3=O)sc2c1 | 1 (active)
CCCCn1c(SCC(=O)Nc2ccc(OC)cc2)nc2ccc(N3CCOCC3)cc2c1=O | 0
CCn1c(SCC(=O)NC(=O)NCc2ccco2)nc2sc(C)c(C)c2c1=O | 1 (active)
Nc1c(-c2ccccc2)cnn1-c1ccc(C(=O)O)cc1 | 0
CC(C)OCCCn1c(=S)[nH]c2cc3c(cc2c1=O)OCO3 | 1 (active)
Cc1ccc(C2C3=C(NCCN=C3c3ccccc3)C(=O)N2c2ccccc2)cc1 (stereo not given) | -1 (active)
C=CCN(CC=C)C(=S)NC(=O)c1ccc(OC)c(Br)c1 | 1 (active)
CC1CCCC(NC(=S)NC(=O)c2cncc(Br)c2)C1C (stereo not given) | 1 (active)
COC(=O)c1ccc(C(=O)OC)c(NC(=O)CSc2nc(-c3ccco3)cc(C(F)(F)F)n2)c1 | -0.5
Cc1cccc(C(=O)NNC(=O)C(=O)NC(C)(C)C)c1 | 1 (active)
CCCCCCc1cc2cc(C(=O)NC)c(=N)oc2cc1O | 3
O=C(C1CCCN(Cc2cccs2)C1)N1CCCCCC1 (stereo not given) | 0
O=C(NC(=S)Nc1nc2ccccc2s1)c1ccco1 | 1 (active)
O=C(NNc1nc2ccccc2nc1C(F)(F)F)c1ccccc1 | 1 (active)
O=C(c1ccccc1Oc1ccccc1)N1CCN(c2ccccc2)CC1 | -1 (active)
COc1ccc(OC)c(C2C(C(=O)c3cc4ccccc4o3)=C(O)C(=O)N2c2cc(C)on2)c1 (stereo not given) | 0
CC1(C)Cc2ccccc2C(/C(=N\Nc2cccc(Cl)c2)C(N)=O)=N1 | 0
COc1ccc(-n2nnnc2SCC(=O)N2CCOCC2)cc1 | -0.5

Compound | manual score
COc1ccc(CCC(=O)NCc2cnn(C)c2)cc1 | 0
CCOc1ccccc1C(=O)N1c2ccccc2Sc2ccccc21 | -1 (active)
O=C(NNC(=S)Nc1cccc(C(F)(F)F)c1)c1cccc(Cl)c1 | 0.5
O=c1c2ccccc2[nH]c(=S)n1CCCN1CCN(C2CCCCC2)CC1 | -1 (active)
O=C(Nc1ccc(O)c(-c2nc3ccccc3s2)c1)C1=COCCO1 | 0
O=C(Nc1nnc(-c2cccs2)o1)c1cccc(Oc2ccccc2)c1 | 1 (active)
COc1ccc(CCNC(=O)CSc2nnc(-c3ccc(F)cc3)c3ccccc23)cc1OC | -1 (active)
CCOC(=O)C(Cc1ccccc1)NC(=O)Cn1nnc(-c2ccccc2)n1 (stereo not given) | 1 (active)
CCN1c2ccccc2-c2nc3ccccc3n2C1c1ccco1 (stereo not given) | 0
CCC(=O)Nc1ccc2c(c1)ncn2-c1ccc(OC)cc1 | 0
N#Cc1ccc(-c2csc(NC3=NCCCCC3)n2)cc1 | -1 (active)
N=C1/C(=C/c2cccs2)C(=O)N=C2SN=C(SCc3ccccc3)N12 | 1 (active)
O=C(CNC1CCCCCC1)Nc1ccc(N2CCCC2)cc1 | 0
CCN(CC)S(=O)(=O)c1csc(C(=O)NCc2ccccc2)c1 | 0
COc1cccc(N2CCN(c3c4c(nc5ncnn35)CCC4)CC2)c1 | 0
COc1ccc2cc(Br)ccc2c1CC(=O)NC1CC(C)(C)NC(C)(C)C1 | 0
O=C1N=C(c2ccccc2)S/C1=C\c1cccs1 | 0
C/C(=N\NC(=O)c1csc(C)c1C)c1ccc(Cl)s1 | 0
COc1ccccc1NC(=O)COc1ccc(Br)cc1CO | 0
Cc1cccc(NC(=O)NC(C)CCc2ccccc2)c1 (stereo not given) | 1 (active)
CC(Nc1nc(N2CCCCC2)nc2ccccc12)c1ccccc1 (stereo not given) | -1 (active)
CCC(=O)Nc1nc2ccc3nc(C)sc3c2s1 | 0
CCn1c(=S)[nH]c2nc3c(cc2c1=O)CCCC3 | 1 (active)
Clc1cccc(-c2ccc(/C=N/n3cnnc3)o2)c1Cl | 0
C=C(C)C1CC=C(C)/C(=N/NC(=O)COc2cccc(C)c2)C1 (stereo not given) | 1 (active)
O=c1c2c(nc3c(-c4cccc(Br)c4)c[nH]n13)CCCC2 | 0
Cn1c(NCc2cccc(Br)c2)nc2ccccc21 | -1 (active)

Compound | manual score
CCOC(=O)c1sc2ncnc(NCc3ccco3)c2c1C | 1 (active)
CCOC(=O)C1=C(O)C(=O)N(c2ccc(S(N)(=O)=O)cc2)C1c1ccccc1 (stereo not given) | 0
CCN1CCCC1CNC(=O)CSCc1nc(-c2ccccc2C)oc1C (stereo not given) | -1 (active)
Fc1ccc2nc(Nc3nc4c(F)cccc4s3)sc2c1 | 1 (active)
CCOC(=O)C1=C(NC(=S)NC(=O)c2ccccc2)c2ccccc2CC1C(C)C (stereo not given) | 0
CCN(CC)CCn1c(=S)[nH]c2cc(Cl)ccc2c1=O | 0
Oc1ccc2ccc3cccc[n+]3c2c1 | 3
O=C(NNc1ccccc1Br)C(=O)n1ccc2ccccc21 | 0
Cc1ccc(C2CC2C(=O)NNC(=S)Nc2cccc(C)c2)cc1 (stereo not given) | 0
FC(F)(F)Oc1ccc(NC(=S)NCc2ccccc2)cc1 | 0
CC1CCCC(NC(=S)Nc2ccc(SC(F)F)cc2)C1C (stereo not given) | 1 (active)
CCOC(=O)N1CCN(c2ccc3nnnn3n2)CC1 | 0
Cc1cccc(NC(=S)N/C(=N/S(=O)(=O)c2ccccc2)c2ccccc2)c1 | 1 (active)
COC(=O)c1sc(N2C(=O)C(O)=C(C(=O)c3ccc(C)o3)C2c2ccc(F)cc2)nc1C (stereo not given) | 0
CC12CN(Cc3ccccc3)CC(C)(CN(Cc3ccccc3)C1)C2=NO | -1 (active)
Cc1ccc(N=Cc2cc3c(cc2O)OC(N)=C(C#N)C3c2ccccc2)cc1 (stereo not given) | 0
CC(C)c1ccccc1NC(=O)COC(=O)/C=C/c1cccc([N+](=O)[O-])c1 | 0
CSc1ccc(S(=O)(=O)NCc2ccccc2Cl)cc1 | 0
CCNC(=S)N/N=C(\C)c1ccc(Cl)s1 | 0
CCOC(=O)C1=C(CC)Nc2ccccc2N=C1NC(=O)c1ccc(S(=O)(=O)N(C)C)cc1 | 0
O=C(c1cccc(F)c1)N1CCN(Cc2ccco2)CC1 | 0
CN=c1scc(-c2cccs2)n1/N=C/c1ccc(O)c(O)c1O | 0
Cn1c(-c2ccc(-c3ccccc3)cc2)c[nH]c1=S | 0
COc1ccc(OC)c(C2C(C(=O)c3cccs3)=C(O)C(=O)N2c2cc(C)on2)c1 (stereo not given) | 0
